PBM binding z-score data for 39 sequences are collected here from the supplement of paper PMC6555819.

The test system of the first test is PPARg:RXRa (NR concentration 180 nM, RXRa partner concentration 90 nM). Briefly: PBM binding z-score (relative to random genomic background probes); higher = stronger binding; sequences stand for … in GC…GCGATTGACAGCGTAGAATGAAGG
The method in brief:
(§1)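 Binding buffer was PBS pH 7.4 with 2% milk, 0.02% Triton X-100, 1 mM DTT, 0.2 mg/mL BSA and 0.4 mg/ml salmon testes DNA. In it, ligand-free nuclear receptor dimers were incubated 1 h on custom Agilent 4×180K protein-binding microarrays carrying double-stranded probes. Antibodies against each partner (one per run) detected binding, and z-scores were calculated against random background probes after regression normalization of scanned fluorescence.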
As for ATATGTAGGTTAGGATCATTCAGAAAGTAGGGAA, the PBM binding z-score was found to be 3.9.
For the sequence CGAGCTAGGTCACCAGGACAGTGAAGAGGTTGGA, the PBM binding z-score was 3.74.
On the same count and under the same terms, the same measure for CCAGAAAGGTGAAAGGTAACTCAGTCTGGTACGC: 6.55.
As to CGTCAAAGTTCAACTAAGGTAACGTATAGCACGC, the PBM binding z-score is 5.1.
CGCACTAGGTCAAAGGACAGTGAAAGGCGACGTA: the PBM binding z-score was 10.1.
Turning to CGAACTAGGTTACCAGGACAGTGAAGAGGTTGGA, the PBM binding z-score was determined as 3.94.
On the same count and under the same terms, the value for ATATGTAGGTTAGGGTCGTTCAGAAAGTAGGGAA was 5.88; that for CGAACTAGGTCAAAGGACAGTGACAGGCGACGTA was 10.5.
Same read-out and setting: the same measure for CGTCCAAGGGCAGCAGGTCAGTGAAAGCGACGTG: 0.305; for CGAACTAGGTCACCAGGACACTGAAGAGGTTGGA: 8.46; for GCTTACGGGTCAAAGGTTACAGCATGAATAGAAT: 12.
As to TTACCAAGGTGAAAGGTCGTTGAAGCACGCCTTG, the PBM binding z-score came to 9.24.
On the same count and under the same terms, the same measure for CGAACTAGGTCAAAGGACAATGAAAGGCGACGTA: 10.3.
Same read-out and setting: the value for GCTTACGGGTCAAAGGTTATAGTATGAATAGAAT was 11.2.
Same read-out and setting: the same measure for CGTCCAAGGTCATAGGAGGTCACTGAAGACAGAT: 6.52.
Turning to ATCGAAAGGTCGACGAGGTGAGTATGCACCGTTT, the PBM binding z-score worked out at 2.51.
Still for that read-out and setting: the same measure for CGAACTAGGTCTCCAGGACAGTGAAGAGGTTGGA: 0.908.

For the next test, the system named is PPARg:RXRa 270nM:90nM, anti-RXR (NR concentration 270 nM, RXRa partner concentration 90 nM). Described as above. The procedure, abridged:
as §1
CCCCGGAGGACAGAAGGTCAGAGCTGTCCGCTTT showed a PBM binding z-score of 0.529.
CCTACGGGGCCAAAGGTCATTGATTCCAATGCTC: the PBM binding z-score is 9.49.
As to TAGCCTAGCTCATTCAGGGGCCAGTATAGAAAGC, the PBM binding z-score was -0.988.
With TAGCCTAGGTCATTGGGCTAGTATAGTACGCATC, the PBM binding z-score was determined as 3.08.
ATATGTAGGTTAGGGTCATTCCGAAAGTAGGGAA gave a PBM binding z-score of 6.58.
On to GACACAGGGTCAGCTAGAGGCCAGAGTATGGAAA, for which the PBM binding z-score turned out to be 3.17.
Consider CGAACTAGGCCACCAGGACAGTGAAGAGGTTGGA, for which the PBM binding z-score worked out at 2.28.
CCGTACGGGTCAAGGTTATAGCACGGGTGGTACG: the PBM binding z-score was 4.28.
Take CCTACAGGGCCAAAGGTCATTGATTCCAATGCTC: the PBM binding z-score amounted to 8.45.
With CCTACTGGGCCATCAGGTGATTGATATCAACGTT, the PBM binding z-score came to 1.63.
Regarding ATCGAATGGTCGAAGGTGAGTATACCCACCCGAA, the PBM binding z-score worked out at 1.34.
CCTAGTTGGTCAGGAGGTCACAAACCGGATATGA displayed a PBM binding z-score of 3.7.
In the case of ATACGTAGGTTACATCCGGGTCATTCAGGCTATG, the PBM binding z-score was determined as 1.54.
Same read-out and setting: the same measure for CCTTACGGGTCACTGACAGGTCATAGCATTTGGA: 5.35.
On the same count and under the same terms, the value for CCTAGTTGGTCAGGAGGCCACACACCGGATATGA was 0.732.
With CGAACTAGGTCACCTGGACAGTGAAGAGGTTGGA, the PBM binding z-score turned out to be 6.5.
Sequence CGAACTAGGTCACCATGACAGTGAAGAGGTTGGA displayed a PBM binding z-score of 6.55.
Consider CCTACTGGGCCAAAAATGTCATTGATGCCGATAA, for which the PBM binding z-score is 0.911.
Regarding CGCACTAGGTCACCAGGACAGTGAAGAGGTTGGA, the PBM binding z-score was determined as 6.61.
The same measure, in the same setting: the value for CGAACTATGTCACCAGGACAGTGAAGAGGTTGGA was 1.26; that for ATACCAAGGTTATCGTGAGGTCGTTGATACTAAC was 1.56; that for CCTACTGGGCGACGAAAGGTCATTGATTCAGTGA was 3.74.
The sequence ATATGTAGGTTAGGATCATTCAGAAAGTAGGGAA gave a PBM binding z-score of 3.07.
Sequence CGAGCTAGGTCACCAGGACAGTGAAGAGGTTGGA displayed a PBM binding z-score of 3.66.
The sequence CCAGAAAGGTGAAAGGTAACTCAGTCTGGTACGC registered a PBM binding z-score of 6.26.
The sequence CGTCAAAGTTCAACTAAGGTAACGTATAGCACGC returned a PBM binding z-score of 5.56.
In turn, CGCACTAGGTCAAAGGACAGTGAAAGGCGACGTA showed a PBM binding z-score of 8.55.
As to CGAACTAGGTTACCAGGACAGTGAAGAGGTTGGA, the PBM binding z-score stood at 3.65.
ATATGTAGGTTAGGGTCGTTCAGAAAGTAGGGAA: the PBM binding z-score came out at 4.99.
CGAACTAGGTCAAAGGACAGTGACAGGCGACGTA yielded a PBM binding z-score of 8.72.
Same read-out and setting: the value for CGTCCAAGGGCAGCAGGTCAGTGAAAGCGACGTG was 0.501; that for CGAACTAGGTCACCAGGACACTGAAGAGGTTGGA was 7.07; that for GCTTACGGGTCAAAGGTTACAGCATGAATAGAAT was 9.99.
On the same count and under the same terms, the value for TTACCAAGGTGAAAGGTCGTTGAAGCACGCCTTG was 8.52.
Still for that read-out and setting: the value for CGAACTAGGTCAAAGGACAATGAAAGGCGACGTA was 8.49; that for GCTTACGGGTCAAAGGTTATAGTATGAATAGAAT was 9.15; that for CGTCCAAGGTCATAGGAGGTCACTGAAGACAGAT was 6.6.
For ATCGAAAGGTCGACGAGGTGAGTATGCACCGTTT, the PBM binding z-score came out at 3.05.
The sequence CGAACTAGGTCTCCAGGACAGTGAAGAGGTTGGA showed a PBM binding z-score of 0.999.

Another test has as its system PPARg:RXRa 30nM:10nM, anti-RXR (NR concentration 30 nM, RXRa partner concentration 10 nM). Described as above. The procedure, abridged:
as §1
The sequence CCCCGGAGGACAGAAGGTCAGAGCTGTCCGCTTT came in with a PBM binding z-score of -0.911.
Same read-out and setting: the same measure for CCTACGGGGCCAAAGGTCATTGATTCCAATGCTC: 8.43; for TAGCCTAGCTCATTCAGGGGCCAGTATAGAAAGC: -0.46; for TAGCCTAGGTCATTGGGCTAGTATAGTACGCATC: 0.744.
Same read-out and setting: the same measure for ATATGTAGGTTAGGGTCATTCCGAAAGTAGGGAA: 4.22.
GACACAGGGTCAGCTAGAGGCCAGAGTATGGAAA showed a PBM binding z-score of 0.295.
Consider CGAACTAGGCCACCAGGACAGTGAAGAGGTTGGA, for which the PBM binding z-score stood at 0.382.
The sequence CCGTACGGGTCAAGGTTATAGCACGGGTGGTACG returned a PBM binding z-score of 1.2.
Regarding CCTACAGGGCCAAAGGTCATTGATTCCAATGCTC, the PBM binding z-score was 8.14.
CCTACTGGGCCATCAGGTGATTGATATCAACGTT: the PBM binding z-score amounted to 0.102.
Sequence ATCGAATGGTCGAAGGTGAGTATACCCACCCGAA registered a PBM binding z-score of 0.48.
Same read-out and setting: the same measure for CCTAGTTGGTCAGGAGGTCACAAACCGGATATGA: 1.19; for ATACGTAGGTTACATCCGGGTCATTCAGGCTATG: 0.526.
CCTTACGGGTCACTGACAGGTCATAGCATTTGGA displayed a PBM binding z-score of 2.02.
Turning to CCTAGTTGGTCAGGAGGCCACACACCGGATATGA, the PBM binding z-score was 0.118.
In turn, CGAACTAGGTCACCTGGACAGTGAAGAGGTTGGA gave a PBM binding z-score of 4.2.
Same read-out and setting: the same measure for CGAACTAGGTCACCATGACAGTGAAGAGGTTGGA: 4.64.
As to CCTACTGGGCCAAAAATGTCATTGATGCCGATAA, the PBM binding z-score was -0.0652.
The same measure, in the same setting: the same measure for CGCACTAGGTCACCAGGACAGTGAAGAGGTTGGA: 4.56.
The same measure, in the same setting: the same measure for CGAACTATGTCACCAGGACAGTGAAGAGGTTGGA: 0.318.
As for ATACCAAGGTTATCGTGAGGTCGTTGATACTAAC, the PBM binding z-score amounted to 0.633.
The same measure, in the same setting: the same measure for CCTACTGGGCGACGAAAGGTCATTGATTCAGTGA: 1.35; for ATATGTAGGTTAGGATCATTCAGAAAGTAGGGAA: 1.22; for CGAGCTAGGTCACCAGGACAGTGAAGAGGTTGGA: 0.712.
On the same count and under the same terms, the same measure for CCAGAAAGGTGAAAGGTAACTCAGTCTGGTACGC: 4.77; for CGTCAAAGTTCAACTAAGGTAACGTATAGCACGC: 2.29; for CGCACTAGGTCAAAGGACAGTGAAAGGCGACGTA: 8.13.
Still for that read-out and setting: the same measure for CGAACTAGGTTACCAGGACAGTGAAGAGGTTGGA: 0.924; for ATATGTAGGTTAGGGTCGTTCAGAAAGTAGGGAA: 2.44.
CGAACTAGGTCAAAGGACAGTGACAGGCGACGTA registered a PBM binding z-score of 8.9.
Still for that read-out and setting: the same measure for CGTCCAAGGGCAGCAGGTCAGTGAAAGCGACGTG: -0.617; for CGAACTAGGTCACCAGGACACTGAAGAGGTTGGA: 4.81.
Still for that read-out and setting: the value for GCTTACGGGTCAAAGGTTACAGCATGAATAGAAT was 10; that for TTACCAAGGTGAAAGGTCGTTGAAGCACGCCTTG was 7.08.
Same read-out and setting: the same measure for CGAACTAGGTCAAAGGACAATGAAAGGCGACGTA: 8.29.
As for GCTTACGGGTCAAAGGTTATAGTATGAATAGAAT, the PBM binding z-score was found to be 8.51.
For CGTCCAAGGTCATAGGAGGTCACTGAAGACAGAT, the PBM binding z-score turned out to be 3.16.
Consider ATCGAAAGGTCGACGAGGTGAGTATGCACCGTTT, for which the PBM binding z-score came out at 0.831.
Still for that read-out and setting: the value for CGAACTAGGTCTCCAGGACAGTGAAGAGGTTGGA was -0.187.
